Experimental data from PubChem BioAssay (NCATS).
Results with a measured potency or affinity are listed apart. Unmarked numbers belong to inactive results. No rule for the calls is given here.

Settings: Ebola virus entry assay, green fluorescence channel
Also: 0% is about no effect.

Point of comparison: `CCN(CC)CCc1c[nH]c2ccccc12`, efficacy 21.6%. Against it:
- CCn1cc(C(=O)O)c(=O)c2cnc(N3CCCC3)nc21 — lower, 11.6%
- Cc1cc(=O)c2c(O)c3c(O)cc(=O)c4c3c3c(cc(O)c1c23)C(C)(C)C=4O — lower, -11.2%
- Cc1cc(O)cc(C)c1Cl — lower, -20.2%
- Nc1ccc(C(=O)OCC(O)CO)cc1 (centres undefined) — lower, 18.5%
- O=C(O)c1ccccc1S — lower, 16.8%
- O=[N+]([O-])c1ccc(/C=N\O)o1 — lower, 8.52%
- COC(=O)c1cc(Cl)ccc1NS(=O)(=O)C(F)(F)F — lower, -9.07%
- COc1ccc(C2CNC(=O)C2)cc1OC1CCCC1 (centres undefined) — lower, -23.7%
- NS(=O)(=O)c1cc2c(cc1Cl)NC(CC1CCCC1)NS2(=O)=O (centres undefined) — lower, 19%
- CN1CCN(N)CC1 — lower, 16.4%
- C#C[C@]1(O)CC[C@H]2[C@@H]3CCC4=CC(=O)CC[C@]4(C)[C@H]3CC[C@@]21C — lower, -17.3%
- Cc1ccc(S(=O)(=O)NC(=O)NC2CCCCC2)cc1 — lower, -18.8%
- Cn1c(=O)c2[nH]c(Br)nc2n(C)c1=O — lower, -24.3%
- C#C[C@]1(O)CC[C@H]2[C@@H]3CCc4cc(OC5CCCC5)ccc4[C@H]3CC[C@@]21C — higher, 57.3%
- COc1ccc(/C(C)=C/C(=O)O)c(OC)c1 — lower, -13.7%
- CS(=O)(=O)c1ccc([C@@H](O)[C@@H](CF)NC(=O)C(Cl)Cl)cc1 — lower, -18.1%
- OCCc1ccccc1 — higher, 36.8%
- O=C1c2c(O)cccc2Cc2cccc(O)c21 — lower, -17.8%
- CC(C)(C)NC[C@H](O)COc1nsnc1N1CCOCC1 — lower, 15.5%
- CC(=O)O[C@@H]1C(=O)O[C@@H]2[C@H]1OC(=O)[C@@H]2OC(C)=O — lower, -16.6%
- C[C@@H](CN1CC(=O)NC(=O)C1)N1CC(=O)NC(=O)C1 — lower, 17.9%
- CNC(=O)c1ccccc1Sc1ccc2c(/C=C/c3ccccn3)n[nH]c2c1 — higher, 28.2%
- Nc1ccc(S(=O)(=O)Nc2ccc(Cl)nn2)cc1 — lower, -19.3%
- O=C(O)c1ccc(=O)[nH]c1 — lower, -14.8%
- CC1(COc2ccc(CC3SC(=O)NC3=O)cc2)CCCCC1 (centres undefined) — lower, -16.4%
- CCCc1c2oc(C(=O)O)cc(=O)c2cc2c(=O)cc(C(=O)O)n(CC)c12 — lower, 16%
- C[C@]12CCC(=O)C=C1CC[C@@H]1[C@@H]2[C@@H](O)C[C@@]2(C)[C@H]1CC[C@]2(O)C(=O)COC(=O)CCC(=O)O — lower, -14%
- C=C(C)[C@H]1CN[C@H](C(=O)O)[C@H]1CC(=O)O — lower, -11.7%
- O=C(CS(=O)Cc1ccco1)NC/C=C\COc1cc(CN2CCCCC2)ccn1 (centres undefined) — higher, 29.8%
- CC1CCN(CCCC(=O)c2ccc(F)cc2)CC1 — lower, -14.6%
- COc1c2occc2c(OC)c2c(=O)cc(C)oc12 — lower, 13.6%
- COC(=O)[C@@H](N)CCCN/C(N)=N/[N+](=O)[O-] — lower, -11.3%
- Cc1c(NC(C)C)c(=O)n(-c2ccccc2)n1C — lower, -14.1%
- Oc1ccccc1C=NCc1ccccc1 — lower, -16.4%
- COC(=O)/C=C(/C)N — higher, 22.1%
- CC(=O)Nc1c(I)c(NC(C)=O)c(I)c(C(=O)O)c1I — lower, -8.35%
- CCCCC(=O)OCC(=O)[C@H]1[C@H](C)C[C@H]2[C@@H]3C[C@H](F)C4=CC(=O)C=C[C@]4(C)[C@@]3(F)[C@@H](O)C[C@@]21C — higher, 21.9%
- NCCNCCNCCN — lower, 15%
